The results in this text go back to PubChem BioAssay AID651791 (National Center for Advancing Translational Sciences (NCATS), 2012).

Results filed as inconclusive are left out. Calls of active or inactive are those of the source. Calls come from the whole dose curve; as a rule, active = well fitted inhibition curve with a large enough effect; inconclusive = small, poorly fitted or top-dose-only effect; inactive = no such curve, though single readings can be large or run the other way.
Potency is the fitted concentration of half-maximal effect.

The test in a line: InCell qHTS Assay for Inhibitors of the mTORC1 Signaling Pathway in MEF (Tsc2-/-, p53-/-) Cells: Hit Validation.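 Note: phospho-S6 Ser235/236 signal normalized to propidium iodide cell count per well; nearly all actives have a fitted effect of over 75% in size.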 The settings on record: phospho-rpS6 immunofluorescence, 24 h; activity change, negative = inhibition: at 38.3 µM (top of the series). (In general: Quantitative high-throughput screening tests each substance at several concentrations.)
Consider `CN(C)c1ccc(Nc2nc3ccccc3n3nnnc23)cc1`, for which the activity change, negative = inhibition is -0.0295%.
Same read-out and setting: under `COc1ccccc1NC(=O)c1sc(-c2ccc(Cl)cc2)cc1N` stands -100%; under `COc1ccc(NC(=O)Cn2c(=O)n(-c3ccccc3)c(=O)c3ccc(C(=O)NCc4ccc5c(c4)OCO5)cc32)cc1`, -21.2%.
Turning to `CCOc1ccc(/C=C/c2nc3ccccc3n2S(=O)(=O)c2cccc(Cl)c2)cc1`, the activity change, negative = inhibition is -100%.
On the same count and under the same terms, then `COC(=O)c1ccccc1NC(=O)CSc1n[nH]c(CC(C)C)n1`, with -100%; and `CCOC(=O)c1c(NC(=O)c2ccc(S(=O)(=O)N3CCC(C)CC3)cc2)sc2c1CCN(C)C2`, with 1.72%; and `COc1cccc(-c2nc(S(=O)(=O)c3ccc(Cl)cc3)c(NCc3ccccc3)o2)c1`, with -100%.
Same read-out and setting: under `COc1ccc(CCNC(=O)C(C)n2nc(C)c3sc4ccccc4c3c2=O)c(OC)c1` (stereo not drawn) stands -100%; under `O=C1c2[nH]nc(-c3ccccc3O)c2C(c2ccc(Cl)cc2)N1CCc1ccccc1` (stereo not drawn), -21.4%; under `O=C(C1CCN(c2nc3ccccc3[nH]2)CC1)N1CCN(c2cccc(Cl)c2)CC1`, -100%.
Consider `CC(C)CS(=O)(=O)c1oc(-c2ccc(F)cc2)nc1S(=O)(=O)c1ccccc1`, for which the Potency is 3.29 µM (active).
In the case of `Nc1nnc(SCC(=O)Nc2cccc(F)c2)s1`, the activity change, negative = inhibition is -100%.
The same measure, in the same setting: under `Cc1ccc2nc(/C(C#N)=C/c3ccc(-c4ccc(F)cc4F)o3)[nH]c2c1` stands -100%.
In the case of `CCC(C)Sc1oc(-c2ccco2)nc1S(=O)(=O)c1ccc(C)cc1` (stereo not drawn), the activity change, negative = inhibition is -100%.
Same read-out and setting: then `CCC1CCc2nc3sc(C(=O)Nc4cccc(F)c4)c(N)c3cc2C1` (stereo not drawn), with -100%.
Turning to `COc1ccc(-c2nc(CCNC(=O)c3c(F)cccc3Cl)cs2)cc1`, the activity change, negative = inhibition was -100%.
On the same count and under the same terms, under `COc1cc(NC(=O)Cn2nc(C(F)(F)F)c3c2CCCC3)c(OC)cc1Cl` stands -100%.
Turning to `COc1ccc(CNC(=O)C2CCN(c3nc4ccc(C)cc4[nH]3)CC2)cc1`, the activity change, negative = inhibition was -100%.
Still for that read-out and setting: then `CCOc1ccc(CC(=O)NC2CC(=O)N(c3ccc4c(c3)OCCO4)C2)cc1` (stereo not drawn), with -100%; and `Cc1ccccc1CN1C(=O)C(O)(CC(=O)c2cccc(Br)c2)c2ccccc21` (stereo not drawn), with -100%.
As for `CCOc1ccccc1NC(=O)Cn1nnc(C(=O)NCc2cccs2)c1N`, the activity change, negative = inhibition was -100%.
As for `COc1cccc(-c2nc(SCC(=O)NCC3CCCO3)c(-c3ccc(F)cc3)[nH]2)c1` (stereo not drawn), the activity change, negative = inhibition is -100%.
With `CCOc1ccc(-c2nc(SCC(=O)c3ccccc3)n[nH]2)cc1`, the activity change, negative = inhibition was -2.9%.
The same measure, in the same setting: then `Cc1ccc(C(=O)CC2(O)C(=O)N(Cc3ccccc3)c3ccccc32)c(C)c1` (stereo not drawn), with -100%.
On the same count and under the same terms, under `CCOc1cc(C(=O)Nc2ccc(-c3cn4cccnc4n3)cc2)cc(OCC)c1OCC` stands -100%; under `CCc1nn(CC(=O)NCc2ccccc2Cl)c(=O)c2cccn12`, -100%; under `CCc1ccc(OCC(=O)Nc2ccc3oc(-c4ccc(OC)cc4)nc3c2)cc1`, -100%.
Same read-out and setting: under `Cc1ccc(Nc2nnc(-c3ccc(C)c(S(=O)(=O)N4CCOCC4)c3)c3ccccc23)c(C)c1` stands -100%; under `CCc1ccc(CNc2ncc(-c3cccc(OC)c3)n2C)cc1`, -100%.
Take `Cc1ccc(CN(Cc2ccco2)C(=O)c2cccc(C)c2)cc1`: the activity change, negative = inhibition was -100%.
Still for that read-out and setting: under `CCCSc1oc(-c2ccco2)nc1S(=O)(=O)c1ccc(Br)cc1` stands -100%; under `CC(C)OCCCn1c(=O)c2ccccc2n2c(-c3ccc(F)cc3)nnc12`, -100%; under `COc1ccc(N2CCN(C(=O)C3CCCN(S(=O)(=O)c4ccc5c(c4)CCCN5C(C)=O)C3)CC2)cc1` (stereo not drawn), -100%.
The same measure, in the same setting: under `CCCCOc1ccc(Cn2c(=O)sc3ccccc32)cc1` stands -100%.
Still for that read-out and setting: then `CCCCOCc1cc(CN2CCN(c3cccc(Cl)c3)CC2)c(O)c2ncccc12`, with -100%; and `Oc1ccccc1Nc1nc(-c2ccccc2)c2cc(Cl)ccc2n1`, with -100%; and `O=C(CS(=O)(=O)c1cccc2nsnc12)NCc1ccc(Cl)cc1`, with -100%.
Regarding `C=CCc1c(C)nc2nc(SCC(=O)Nc3ccc(C)c(C)c3)nn2c1C`, the Potency is 9.27 µM (active).
